Bioassay records: PubChem, National Center for Advancing Translational Sciences (NCATS)
This is a sample that favours compounds with a hit; in the whole collection about 2.4% have one here.
Cruzain noTriton = blocks cruzain activity in detergent-free assay; P25779; AID 1476; purified cruzain, Z-FR-AMC fluorescence, no detergent; Potency, µM, for the others: max response, negative = inhibition, usual class: inhibitors; 200,000 compounds, 2.3% hits;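 further: plate controls were enzyme without inhibitor for no effect and buffer without enzyme for full effect; nearly all actives have a fitted effect of over 40% in size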
Target sequence (P25779 123-467 limits assumed): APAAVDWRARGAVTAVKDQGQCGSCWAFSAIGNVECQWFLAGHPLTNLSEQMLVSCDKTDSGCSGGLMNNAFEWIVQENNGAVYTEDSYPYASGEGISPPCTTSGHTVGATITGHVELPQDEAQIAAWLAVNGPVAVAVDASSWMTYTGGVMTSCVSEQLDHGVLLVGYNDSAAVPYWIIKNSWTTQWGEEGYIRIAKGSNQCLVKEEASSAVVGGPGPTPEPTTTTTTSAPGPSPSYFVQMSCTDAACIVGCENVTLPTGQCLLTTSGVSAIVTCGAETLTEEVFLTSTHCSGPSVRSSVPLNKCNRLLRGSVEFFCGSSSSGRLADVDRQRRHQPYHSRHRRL
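Purified cruzain at 1.5 nM, pre-incubated 15 min with compound at room temperature in 100 mM sodium acetate pH 5.5, 5 mM DTT, 0.00005% Triton X-100. Reaction started with 2 uM Z-FR-AMC; AMC fluorescence increase over 60 s gives rate.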
Cruzain Triton = cruzain (T. cruzi) inhibition with detergent. Potency, µM, inactives show max response, negative = inhibition, usual class: inhibitors. purified cruzain, Z-FR-AMC fluorescence, 0.01% Triton. 200,000 compounds, 0.43% hits. AID 1478. P25779;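 further: plate controls were neutral wells for no effect and buffer without enzyme for full effect; nearly all actives have a fitted effect of over 40% in size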
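Z-FR-AMC hydrolysis (2 uM substrate) by cruzain (1.5 nM) monitored kinetically at ex 360/em 450 nm after 15 min room-temperature compound exposure; 0.01% Triton X-100, pH 5.5, 5 mM DTT.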
* marks the source's active call; other numbers are inactive results. The call rests on the fitted dose curve; in most records, active means well fitted curve in the direction sought with a large enough effect; inconclusive means small, poorly fitted or top-dose-only effect, or another doubt; inactive means no such curve, though single readings can be large; an effect the other way counts as inactive or inconclusive. Potency means the concentration at half of the fitted maximal effect.

Results for COc1ccc2c(c1)c(=O)c(S(=O)(=O)c1ccccc1)cn2CC(=O)Nc1ccc2c(c1)OCO2 ?
Cruzain noTriton: 9%; Cruzain Triton: -7%

How did CC(NC(=O)c1ccccc1)C(=O)OCC(=O)N1c2ccccc2Sc2ccccc21 (stereo not given) do in these assays?
Cruzain noTriton: -5%; Cruzain Triton: inconclusive

Results for C=C(C)Cn1c(SCC#N)nc2ccccc2c1=O ?
Cruzain noTriton: -11%; Cruzain Triton: 1%

Results for COCCNc1ccc(-c2nc(-c3cccc(C)c3)no2)cc1[N+](=O)[O-] ?
Cruzain noTriton: 2%; Cruzain Triton: -4%

How did Cc1ccc(C(=O)NCCc2sc(C)nc2C)cc1 do in these assays?
Cruzain noTriton: inconclusive; Cruzain Triton: 25µM*

What do the screens show for `CCc1ccc(C(=O)NC(Cc2c[nH]c3ccccc23)C(=O)OCC(=O)c2ccc(Br)cc2)cc1` (stereo not given)?
Cruzain noTriton: 16µM*; Cruzain Triton: -5%

What do the screens show for `O=C(NC1CC(=O)N(c2ccccc2)C1)C(c1ccccc1)c1ccccc1` (stereo not given)?
Cruzain noTriton: 0%; Cruzain Triton: -1%

Results for CN1CCN(c2ncc3nc(-c4cc(F)cc(F)c4)c(=O)n(C4CC4)c3n2)CC1 ?
Cruzain noTriton: inconclusive; Cruzain Triton: -12%

Results for C=CCCCCCCCCCCCC(O)CC(O)COC(C)=O (stereo not given) (tested in a mixture with another compound) ?
Cruzain noTriton: inconclusive; Cruzain Triton: -6%

Results for CC(C)(C)OC(=O)N[C@@H](Cc1ccccc1)c1nnc(SCC(=O)c2ccc(Cl)cc2)o1 ?
Cruzain noTriton: inconclusive; Cruzain Triton: 0%

Results for CCc1ccc(-c2cc(-c3n[nH]c(=S)n3CC)c3ccccc3n2)cc1 ?
Cruzain noTriton: 16µM*; Cruzain Triton: -3%

Results for CCOC(=O)c1ccc(NC(=O)c2cccc3c(=O)c4c([nH]c23)CCCC4)cc1 ?
Cruzain noTriton: -1%; Cruzain Triton: -6%

How did COC(=O)c1ccccc1NC(=O)CN1C(=O)C2CCCN2c2ncc(Cl)cc21 (stereo not given) do in these assays?
Cruzain noTriton: 10µM*; Cruzain Triton: -2%

What do the screens show for `CC1=C(C(=O)Nc2cc(Cl)ccc2C)C(c2sccc2C)n2ncnc2N1` (stereo not given)?
Cruzain noTriton: -11%; Cruzain Triton: -2%

How did COc1ccccc1C(=O)NCCc1nc2ccccc2n1C do in these assays?
Cruzain noTriton: 10µM*; Cruzain Triton: inconclusive

How did CCCOc1ccc(/C=N/Nc2ccccc2[N+](=O)[O-])c(OCCC)c1 do in these assays?
Cruzain noTriton: inconclusive; Cruzain Triton: -2%

What do the screens show for `COc1ccc(-c2noc(CN(C(=O)Cc3ccc(C)cc3)C(C)C)n2)cc1`?
Cruzain noTriton: 11%; Cruzain Triton: -3%

What do the screens show for `COc1ccc(NC(C)C(=O)N/N=C/c2ccccc2OCc2cccc(Br)c2)cc1` (stereo not given)?
Cruzain noTriton: inconclusive; Cruzain Triton: -5%

Results for CCOc1ccc2c(C)nc(NC3=NC(C)(C)C=C(C)N3)nc2c1 ?
Cruzain noTriton: 16µM*; Cruzain Triton: 16µM*

Results for COc1ccccc1CNC(=O)c1cc2c(s1)-c1ccccc1OC2 ?
Cruzain noTriton: 15%; Cruzain Triton: 1%

How did Cc1cccc(S(=O)(=O)Nc2nc3ccccc3nc2Nc2ccc3c(c2)OCO3)c1 do in these assays?
Cruzain noTriton: 16µM*; Cruzain Triton: -6%

How did Cn1c(CCNC(=O)c2ccccc2)nc2ccccc21 do in these assays?
Cruzain noTriton: -16%; Cruzain Triton: 11µM*

What do the screens show for `Cc1ccc(C(=O)NC(=C(Cl)Cl)S(=O)(=O)c2ccc(C)cc2)cc1`?
Cruzain noTriton: 11%; Cruzain Triton: -2%

How did CSCC[C@H](C=O)NC(=O)[C@H](CC(C)C)NC(=O)[C@H](CC(C)C)NC(C)=O do in these assays?
Cruzain noTriton: 0.0025µM*; Cruzain Triton: 0.0028µM*

What do the screens show for `COc1cccc(-n2c(SCC(=O)Nc3ccc4c(c3)OCO4)nc3c([nH]c4ccccc43)c2=O)c1`?
Cruzain noTriton: 16µM*; Cruzain Triton: -4%

How did C=CCNc1nc(-c2sc(NC(=O)CC)nc2C)cs1 do in these assays?
Cruzain noTriton: inconclusive; Cruzain Triton: -10%

How did Cc1ccc(NC(=O)C2CCN(S(=O)(=O)c3ccc4[nH]c5c(c4c3)CCCCC5)CC2)cc1 do in these assays?
Cruzain noTriton: 13µM*; Cruzain Triton: 0%

Results for Cc1ccc2nc(NC(=O)C3CCN(S(=O)(=O)c4cccc5nsnc45)CC3)sc2c1 ?
Cruzain noTriton: inconclusive; Cruzain Triton: -6%

What do the screens show for `Cc1ccc(-n2ncc(C(=O)N3CCN(c4cc(Cl)ccc4C)CC3)c2C2CCN(C(=O)OC(C)(C)C)CC2)cc1`?
Cruzain noTriton: 1%; Cruzain Triton: -1%

What do the screens show for `CC(=O)c1ccc(NC(=O)Cn2c(=O)cc(C)c3c(C)nn(-c4cccc(F)c4)c32)cc1`?
Cruzain noTriton: -3%; Cruzain Triton: -2%

What do the screens show for `Cc1cccc(CNC(=O)C2CCCN(S(=O)(=O)c3cn(C)cn3)C2)c1` (stereo not given)?
Cruzain noTriton: -8%; Cruzain Triton: 1%
